# According to the supplement of paper PMC9135407:
# “And” between values parts separate entries of the source, which are not always exact repeats. Equal entries are not always repeated. Structures can show the parent of a compound that is named as a salt. Out of some 5,800 compounds screened, about 620 (11%) showed activity. What follows is part of a selection rich in actives, with near analogues and random picks from the rest. Values without a mark were called inactive.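 The calls were made as follows: active = score above a cut-off or among the top three wells of a plate; in these data no inactive exceeds 0.85.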
# System: primary human hepatic stellate cells (donor 1)
# Assay: scaled lipid accumulation score (0 = DMSO-like, 1 = nortriptyline-like); higher = stronger HSC inactivation (lipid re-accumulation), active = hit call of the paper
# Settings: 48 h
# [1] = library stock concentration: 1 mM
# [2] = library stock concentration: 10 mM
# [3] = library stock concentration: 3.33 mM
# [4] = library stock concentration: 5.3 mM
# [5] = library stock concentration: 80 uM
# [6] = library stock concentration: 400 uM
# [7] = library stock concentration: 2 mM
# [8] = library stock concentration: 6.4 mM
compound,measurement,setting,value
CCCCC/C=C\C/C=C\C/C=C\CCCCC(=O)O [.gamma.-Linolenic Acid],scaled lipid accumulation score,[1],0.011
CCCCC/C=C\C/C=C\C/C=C\CCCCC(=O)O [Gamma-linolenic acid (18:3 n-6)],scaled lipid accumulation score,[1],0.024
Cl.Clc1ccc(CCCOCCCN2CCCCC2)cc1,scaled lipid accumulation score,[2],1.05 (active)
OC(CCCN1CCCCC1)(c1ccccc1)c1ccccc1 [Diphenidol HCl],scaled lipid accumulation score,[3],≤ 0
same,scaled lipid accumulation score,[2],0.007
OCCOCCN1CCN(C(c2ccccc2)c2ccc(Cl)cc2)CC1 (stereo unspecified) [Hydroxyzine pamoate],scaled lipid accumulation score,library stock concentration: 2.6 mM,0.044
same,scaled lipid accumulation score,[2],0.142
OCCOCCN1CCN(C(c2ccccc2)c2ccc(Cl)cc2)CC1 (stereo unspecified) [Hydroxyzine dihydrochloride],scaled lipid accumulation score,,0.453
OC(CCCN1CCCCC1)(c1ccccc1)c1ccccc1 [Diphenidol hydrochloride],scaled lipid accumulation score,,0.315
OCCOCCN1CCN(C(c2ccccc2)c2ccc(Cl)cc2)CC1 (stereo unspecified) [Hydroxyzine 2HCl],scaled lipid accumulation score,[3],0.1
same,scaled lipid accumulation score,[2],0.631
CCCCC[C@H](O)/C=C/[C@@H]1[C@@H](C/C=C\CCCC(=O)NCCO)[C@@H](O)C[C@H]1O [Prostaglandin F2.alpha. Ethanolamide],scaled lipid accumulation score,[1],≤ 0
Nc1ncnc2c1ncn2[C@@H]1O[C@H](CO)C[C@@H]1O [3'-deoxydenosine],scaled lipid accumulation score,[2],≤ 0
CC(C)(C)NCC(O)c1ccc(O)c(CO)c1 (racemic) [Albuterol (+/-)],scaled lipid accumulation score,[2],0.068
CO/N=C(\C(=O)N[C@@H]1C(=O)N2C(C(=O)O)=C(CSc3nnnn3C)CS[C@H]12)c1csc(N)n1,scaled lipid accumulation score,[2],≤ 0
CC(C)=CCCC(C)(OC1OC(COC2OCC(O)C(O)C2O)C(O)C(O)C1O)C1CCC2(C)C1C(O)CC1C3(C)CCC(OC4OC(CO)C(O)C(O)C4O)C(C)(C)C3CCC12C (stereo unspecified) [Gynostemma Extract],scaled lipid accumulation score,[3],0.01
same,scaled lipid accumulation score,[2],≤ 0
O=C(CCCN1CCC(O)(c2ccc(Cl)cc2)CC1)c1ccc(F)cc1 [Haloperidol hydrochloride],scaled lipid accumulation score,[2],0.78
O=C(CCCN1CCC(O)(c2ccc(Cl)cc2)CC1)c1ccc(F)cc1 [Haloperidol] [listing 1 of 2 here],scaled lipid accumulation score,,0.589
same,scaled lipid accumulation score,[3],0.302
same,scaled lipid accumulation score,[4],0.447
same,scaled lipid accumulation score,[2],0.787 and 0.814 and 0.297
O=C(CCCN1CCC(O)(c2ccc(Cl)cc2)CC1)c1ccc(F)cc1 [Haloperidol HCl],scaled lipid accumulation score,[4],0.419
O=C(CCCN1CCC(O)(c2ccc(Br)cc2)CC1)c1ccc(F)cc1 [Bromperidol],scaled lipid accumulation score,,0.632
same,scaled lipid accumulation score,library stock concentration: 4.8 mM,0.429
O=C(CCCN1CCC(O)(c2ccc(Cl)cc2)CC1)c1ccc(F)cc1 [Haloperidol] [listing 2 of 2 here],scaled lipid accumulation score,[2],1.12 (active)
NC(=O)C1(N2CCCCC2)CCN(CCCC(=O)c2ccc(F)cc2)CC1,scaled lipid accumulation score,[2],≤ 0
O=C(CCCN1CCC(O)(c2cccc(C(F)(F)F)c2)CC1)c1ccc(F)cc1 [Trifluperidol 2HCl],scaled lipid accumulation score,library stock concentration: 4.9 mM,0.327
Cl.O=C(CCCN1CCC(O)(c2cccc(C(F)(F)F)c2)CC1)c1ccc(F)cc1 [Trifluperidol hydrochloride],scaled lipid accumulation score,[2],0.88 (active)
COc1ccc(C2(CNC(=O)c3ccc(NC(=O)c4ccco4)cc3)CCOCC2)cc1,scaled lipid accumulation score,[5],≤ 0
same,scaled lipid accumulation score,[6],≤ 0
same,scaled lipid accumulation score,[7],≤ 0
same,scaled lipid accumulation score,[2],≤ 0
CCCCC[C@H](O)/C=C/[C@@H]1[C@@H](C/C=C\CCCCO)[C@@H](O)C[C@H]1O [Prostaglandin F2.alpha. Alcohol],scaled lipid accumulation score,[1],≤ 0
"CCCn1c(=O)c2[nH]c(-c3ccc(S(=O)(=O)O)cc3)nc2n(CCC)c1=O [1,3-Dipropyl-8-p-sulfophenylxanthine]",scaled lipid accumulation score,[2],0.108
CC1=C(C(=O)OC(C)C)C(c2cccc([N+](=O)[O-])c2)C(C(=O)OC2CN(C(c3ccccc3)c3ccccc3)C2)=C(N)N1 (stereo unspecified) [Azelnidipine],scaled lipid accumulation score,[3],0.061
same,scaled lipid accumulation score,[2],0.189
O=C(CCC/C=C\C[C@@H]1[C@@H](/C=C/[C@@H](O)CCc2ccccc2)[C@H](O)C[C@@H]1O)NC(CO)CO [17-phenyl trinor Prostaglandin F2.alpha. serinol amide],scaled lipid accumulation score,[1],0.062
COc1cc(NC(=O)c2ccccn2)ccc1Cl,scaled lipid accumulation score,[3],≤ 0
same,scaled lipid accumulation score,[2],≤ 0
COc1ccc(NC(=O)c2cc(OCCCN(C)C)nn2Cc2ccccc2)cc1.Cl [CFM 1571 hydrochloride],scaled lipid accumulation score,[2],1.11 (active)
COCCOc1nc(-c2ccc(Cl)c(Cl)c2)n(-c2ccc(NC(=O)CCl)cc2)n1 [MI-2 (MALT1 inhibitor)],scaled lipid accumulation score,[3],0.584
same,scaled lipid accumulation score,[2],0.62
O=C(O)CCC/C=C\CC1C(O)CC(O)C1/C=C/C(O)COc1cccc(Cl)c1 (stereo unspecified) [Cloprostenol],scaled lipid accumulation score,[1],≤ -0.021
O=C(O)CCC/C=C\CC1C(O)CC(O)C1/C=C/C(O)COc1cccc(Cl)c1 (stereo unspecified),scaled lipid accumulation score,[2],≤ -0.001
CC1CC(OC(=O)C(O)c2ccccc2)CC(C)(C)N1C (stereo unspecified) [Eucatropine hydrochloride],scaled lipid accumulation score,,≤ 0
same,scaled lipid accumulation score,library stock concentration: 6.1 mM,≤ -0.001
same,scaled lipid accumulation score,[2],≤ 0
CC1O[C@H](O[C@]2(O[C@H]3CC[C@@]4(C)C(=CC[C@H]5[C@@H]6C[C@H]7[C@H]([C@H](C)[C@H]8CC[C@H](C)CN87)[C@@]6(C)CC[C@@H]54)C3)C[C@@H](O[C@@H]3OC(CO)[C@@H](O)[C@@H](O)C3O)[C@@H](O)C(CO)O2)C(O)[C@@H](O)[C@H]1O (stereo partly drawn) [Solanine alpha],scaled lipid accumulation score,,≤ 0
CNC(=C[N+](=O)[O-])NCCSCc1ccc(CN(C)C)o1 [Ranitidine],scaled lipid accumulation score,[3],≤ 0
same,scaled lipid accumulation score,[8],≤ 0
same,scaled lipid accumulation score,[2],0.049 and ≤ 0
CNC(=C[N+](=O)[O-])NCCSCc1ccc(CN(C)C)o1 [Ranitidine hydrochloride],scaled lipid accumulation score,,≤ 0
same,scaled lipid accumulation score,[2],≤ 0 and ≤ -0.006
CNC(=C[N+](=O)[O-])NCCSCc1ccc(CN(C)C)o1 [Ranitidine HCl],scaled lipid accumulation score,[8],≤ 0
Cc1ccc(NC(=O)NCCSCc2ccc(CN(C)C)o2)cc1Cl,scaled lipid accumulation score,[2],0.931 (active)
CN(C)C/C=C/C(=O)Nc1cccc(Nc2ncc3c(n2)N(C)c2ccccc2C(=O)N3C)c1,scaled lipid accumulation score,[5],≤ -0.009
same,scaled lipid accumulation score,[6],0.1
same,scaled lipid accumulation score,[7],0.846
same,scaled lipid accumulation score,[2],0.566
CN(C)C/C=C/C(=O)Nc1ccc(C(=O)Nc2cccc(Nc3nccc(-c4cccnc4)n3)c2)cc1,scaled lipid accumulation score,[2],1.15 (active)
CN(C)C/C=C/C(=O)Nc1ccc(C(=O)Nc2cccc(Nc3ncc(Cl)c(-c4c[nH]c5ccccc45)n3)c2)cc1,scaled lipid accumulation score,[5],0.587
same,scaled lipid accumulation score,[6],0.669
same,scaled lipid accumulation score,[7],0.638
same,scaled lipid accumulation score,[2],0.41
Cc1cc(NC(=O)c2cccc(NC(=O)C=CCN(C)C)c2)ccc1Nc1nccc(-c2cccnc2)n1,scaled lipid accumulation score,[3],1.08 (active)
same,scaled lipid accumulation score,[2],1.02 (active)
C[C@@H]1CC2C3C[C@H](F)C4=CC(=O)C=C[C@]4(C)[C@@]3(F)[C@@H](O)C[C@]2(C)[C@@]1(O)C(=O)COC(=O)C(C)(C)C (stereo partly specified) [Flumethazone pivalate],scaled lipid accumulation score,library stock concentration: 4 mM,0.012
same,scaled lipid accumulation score,[2],≤ 0
"c1ccc2c(-c3ccncc3)c[nH]c2c1 [Rho Kinase Inhibitor III, Rockout]",scaled lipid accumulation score,[3],≤ 0
COc1ccc(-c2ccc3cc(C(=O)O)ccc3c2)cc1C12CC3CC(CC(C3)C1)C2,scaled lipid accumulation score,[2],0.008
COc1ccc(-c2ccc3cc(C(=O)O)ccc3c2)cc1C12CC3CC(CC(C3)C1)C2 [Adapalene],scaled lipid accumulation score,[3],≤ 0
same,scaled lipid accumulation score,[2],≤ 0
COc1cc(-c2cc(-c3cccc(O)c3)cnc2N)cc(OC)c1OC,scaled lipid accumulation score,[3],≤ -0.009
same,scaled lipid accumulation score,[2],≤ 0
"CC(=O)NC(CC(=O)O)C(=O)O (racemic) [Aspartic acid, N-acetyl (R,S)]",scaled lipid accumulation score,,0.182
N/C(=N\C(=O)c1nc(Cl)c(N)nc1N)NCc1ccccc1 [Benzamil hydrochloride],scaled lipid accumulation score,,0.168
N[C@H](Cc1ccccc1)C(=O)O [D-phenylalanine],scaled lipid accumulation score,[2],≤ -0.022
N/C(=N\C(=O)c1nc(Cl)c(N)nc1N)NCc1ccccc1 [Benzamil],scaled lipid accumulation score,library stock concentration: 6.3 mM,0.287
Cl.N/C(=N\C(=O)c1nc(Cl)c(N)nc1N)NCc1ccc(Cl)cc1Cl,scaled lipid accumulation score,library stock concentration: 11.8 mM,0.876 (active)
Cl.N/C(=N\Cc1ccccc1)NC(=O)c1nc(Cl)c(N)nc1N,scaled lipid accumulation score,library stock concentration: 14 mM,1.1 (active)
Cl.N/C(=N\C(=O)c1nc(Cl)c(N)nc1N)NCc1ccccc1 [Benzamil hydrochloride],scaled lipid accumulation score,[2],1.09 (active)
NC(=O)NC(=O)Cc1ccccc1 [Phenacemide],scaled lipid accumulation score,[2],≤ 0
"CCCCC/C=C\CCCC/C=C\C/C=C\CCCC(=O)O [5(Z),8(Z),14(Z)-Eicosatrienoic Acid]",scaled lipid accumulation score,[1],≤ 0
CCCCC[C@H](O)/C=C/[C@@H]1[C@H](C/C=C\CCCC(=O)O)[C@@H](O)C[C@H]1O [8-iso Prostaglandin F2.alpha.],scaled lipid accumulation score,[1],≤ 0
CC(C)(C)n1nc(-c2cccc3ccccc23)c2c(N)ncnc21 [1-Naphthyl PP1],scaled lipid accumulation score,[2],0.016
"CC(C)(C)C#Cc1cc(N(C(=O)[C@H]2CC[C@H](C)CC2)[C@H]2CC[C@H](O)CC2)c(C(=O)O)s1 [VX-222 (VCH-222, Lomibuvir)]",scaled lipid accumulation score,[3],≤ 0
same,scaled lipid accumulation score,[2],0.047
Cc1c(O)c(=O)ccn1C,scaled lipid accumulation score,[2],≤ 0
O.O.O.O.O=C([O-])CC(O)(CC(=O)[O-])C(=O)[O-].[Li+].[Li+].[Li+] [Lithium citrate],scaled lipid accumulation score,library stock concentration: 9.5 mM,≤ 0
same,scaled lipid accumulation score,[2],0.016
